In PubChem BioAssay AID463173 (ICCB-Longwood Screening Facility, Harvard Medical School, 2010):
The whole screen tested about 52,000 compounds, of which about 4,300 (8.3%) were called active. This is one part of a sample in which actives are shown more often than they occur. Unmarked numbers belong to inactive results. No stated cut-off is given here; in the data, active means survival mostly below about 52% (no sharp cut-off); inactive means mostly above about 56%.

Each compound was assayed on DeltatarO mutant (assay: growth inhibition of S. aureus wild type versus tarO mutant, primary screen, teichoic acid synthesis inhibitors, RN4220, OD600 (AID 463173)). Settings: OD600, 18 h, active compounds read low, screened at 18.75 µg/mL (by protocol).

| Compound | survival |
| --- | --- |
| Cc1oc(-c2ccc(Cl)cc2)nc1Cn1c(=O)cc(-c2ccccc2)c2c(C)nn(C)c21 | 88% |
| CCCCN(CC)c1nc(-c2ccccc2F)nc2ccccc12 | 94% |
| CCNC(=O)c1ccc(NC(=O)N2CCCCc3ccccc32)cc1 | 102% |
| Fc1ccccc1N1CCN(c2ncnc3onc(-c4cccc(Cl)c4)c23)CC1 | 53% |
| Cc1ccc(CCNC(=O)c2c(C)oc3ncn(CC(C)C)c(=O)c23)cc1 | 119% |
| COC(=O)c1cnn2c(C)c(Cc3c(C)cc(C)cc3C)c(C)nc12 | 83% |
| Cc1cccc(N(CC(=O)NCCSc2ccc(Cl)cc2)S(C)(=O)=O)c1C | 38% (active) |
| Cc1cc(-c2ccccc2)n2nc(N)nc2n1 | 99% |
| Cc1ccc(C)c(NC(=O)C(=O)NCCc2csc3nc(-c4ccccc4C)nn23)c1 | 109% |
| CCOc1ccc(CNC(=O)C2CCCN(c3nn4cc(-c5ccc(F)cc5)nc4s3)C2)cc1 (stereo unspecified) | 67% |
| CCOc1ccc(-c2nc(CSCC(=O)NCc3ccc(C)cc3)c(C)o2)cc1 | 78% |
| Cc1cccc(NC(=O)C(=O)NCC(c2cccnc2)N2CCc3ccccc32)c1C (stereo unspecified) | 53% |
| COc1ccc(N2CCN(C(=O)Cc3coc4ccc(C)cc34)CC2)cc1 | 105% |
| Cc1ccc(Cl)cc1N1CCN(C(=O)C2CCN(S(=O)(=O)c3cn(C)cn3)CC2)CC1 | 98% |
| Cc1ccc2c(C)c(C(=O)N(Cc3ccc(Cl)cc3)C3CCS(=O)(=O)C3)oc2c1 (stereo unspecified) | 34% (active) |
| CC(=O)N1CCN(c2ccccc2N)CC1 | 93% |
| O=C(CSc1nnc2scc(-c3ccc(Cl)cc3)n12)Nc1ccc(F)cc1 | 57% |
| Cc1ccccc1C(=O)Oc1c(Sc2ccccc2)c(C)nn1C(C)(C)C | 21% (active) |
| COC(=O)c1ccccc1NC(=O)CSc1nc(=O)cc(N)n1-c1ccccc1 | 38% (active) |
| COc1ccccc1Cn1cc(C(=O)c2ccccc2)c(=O)c2cc(OC)c(OC)cc21 | 23% (active) |
| CCS(=O)(=O)c1cccc(C(=O)Nc2ccc(-c3nc4ccccc4s3)c(O)c2)c1 | 85% |
| Cc1ccc(CN(C(=O)COc2cccc([N+](=O)[O-])c2)c2ccccn2)cc1 | 39% (active) |
| COc1ccccc1CNC(=O)c1c(O)nc2c(C)cccn2c1=O | 69% |
| CCC(Oc1ccccc1)C(=O)Nc1nccs1 (stereo unspecified) | 79% |

| Compound | survival |
| --- | --- |
| O=C(O)c1ccc(N=NN2CCCCC2)cc1 | 75% |
| Cc1ccc(CN2C(=O)C3(c4ccccc42)N(c2cccc(F)c2)C(=O)CS3(=O)=O)cc1 (stereo unspecified) | 75% |
| COCCNC(=O)CCCn1c(SCC(=O)c2ccc(Br)cc2)nc2c(sc3ccccc32)c1=O | 68% |
| Cc1cc(Nc2cc(Cl)ccc2C)n2nc(Cc3ccccc3)nc2n1 | 50% |
| CCOc1ccccc1CNC(=O)C1CCN(C(=O)N2CC(CC)Oc3ccc(C)cc32)CC1 (stereo unspecified) | 71% |
| COc1ccc(NC(=O)c2ccc(COc3ccccc3OC)o2)cc1OC | 61% |
| COc1ccc(OCCn2cc(C(=O)c3ccco3)c3ccccc32)cc1 | 56% |
| CCCSc1nc2sc3c(c2c(=O)n1-c1ccccc1)CCC(C)C3 (stereo unspecified) | 2% (active) |
| COc1ccc(C)cc1NS(=O)(=O)c1ccc2oc(=O)c3ncn(C)c3c2c1 | 77% |
| CCN(C(=O)c1cn(CC(C)C)c(=O)c2cc(OC)c(OC)cc12)c1cc(OC)ccc1OC | 55% |
| CCC(C)NC(=O)C1CCN(S(=O)(=O)c2ccc3c(ccn3CC)c2)CC1 (stereo unspecified) | 8% (active) |
| Cc1ccc(N2C(=O)CCSC23C(=O)N(Cc2ccccc2)c2ccccc23)cc1F (stereo unspecified) | 89% |
| O=C(O)c1ccc(Nc2nc(-c3ccccc3)c3cc(Br)ccc3n2)cc1 | 21% (active) |
| CCOC(=O)N1CCC(NC(=O)c2ccc3c(c2)N(Cc2ccccc2)C(=O)c2ccccc2S3=O)CC1 (stereo unspecified) | 57% |
| O=C(Nc1ccc(Br)cc1)c1ccc2c3c(onc13)-c1ccccc1C2=O | 72% |
| CCN(c1ccccc1)S(=O)(=O)c1ccc(NC(=O)c2nc(SC)ncc2Cl)cc1 | 55% |
| CC(C)CCNC(=O)CSc1c2c(nc3ccc(Cl)cc13)CCCC2 | 51% (active) |
| C=CCc1c(C)nc(SC)nc1Nc1ccc(C(=O)O)cc1 | 113% |
| Cc1ccc(-c2nc3sc(CCNC(=O)c4ccco4)c(C)n3n2)cc1 | 87% |
| Cn1c(=O)c2c(nc(NCCCCO)n2Cc2ccccc2Cl)n(C)c1=O | 63% |
| Cc1ccc(CNC(=O)c2cc(=O)c3cc(C)c(C)cc3o2)cc1 | 77% |
| CCCCc1nn2c(=O)cc(COC(=O)c3ccccc3NC(=O)C3CCCCC3)nc2s1 | 71% |
| CCOc1ccc(CNC(=O)c2ccc3c(c2)sc2nc(-c4ccccc4)cn23)cc1 | 74% |
| CSCCC(NS(=O)(=O)c1ccc2c(c1)oc(=O)n2C)C(=O)Nc1ccc(Cl)cc1 (stereo unspecified) | 94% |

| Compound | survival |
| --- | --- |
| CC1CCc2onc(C(=O)Nc3ccc(Cl)cc3)c2C1 (stereo unspecified) | 75% |
| Cc1oc2ncn(C)c(=O)c2c1C(=O)NCc1ccc(Cl)cc1 | 84% |
| Cc1cccc(C)c1NC(=O)CCC(=O)O | 76% |
| Cc1oc(-c2cccc(Cl)c2)nc1CN1CCC(C(=O)NC(C)c2ccccc2)CC1 (stereo unspecified) | 85% |
| COc1ccc(OCC(=O)Nc2cc(-c3ccccc3F)nn2-c2ccccc2)cc1 | 92% |
| COc1ccc(NC(=O)C2CCN(c3nc4ccccc4[nH]3)CC2)cc1OC | 66% |
| COc1ccccc1NC(=O)CN1C(=O)CCSc2ccccc21 | 89% |
| COc1cccc(-c2nc(S(=O)(=O)c3ccc(Cl)cc3)c(NCc3ccccc3)o2)c1 | 180% |
| CCOc1cc(-c2ccc(OC(=O)c3ccccc3)c(OC)c2)cc(=O)c2c(C)oc(C)c12 | 89% |
| CCc1ccc(CN2CCc3nc(Nc4ccccc4)ncc3C2)cc1 | 84% |
| CCc1ccc(S(=O)(=O)c2nnn3c2nc(N(C)Cc2ccccc2)c2cc(Cl)ccc23)cc1 | 82% |
| Cc1ccc(NC(=O)CSc2cc(=O)n(C)c3ccc(Cl)cc23)c(Br)c1 | 79% |
| Nc1nc(SCC(=O)N(CCO)CCO)nc2sc3c(c12)CCCC3 | 110% |
| CCc1ccccc1-n1nnc(-c2nc(-c3ccccc3F)no2)c1C | 102% |
| O=C1CC(c2nc(-c3ccccc3)no2)CN1c1ccccc1 (stereo unspecified) | 25% (active) |
| Cc1ccc(OCCCn2c(-c3ccc(Cl)cc3)nc3ccccc3c2=O)cc1C | 58% |
| COc1ccc(C2CC(=O)Nc3c2c(C)nn3-c2nncc(-c3ccc(C)cc3)n2)c(OC)c1OC (stereo unspecified) | 83% |
| COc1ccc(Cl)cc1NC(=O)CN1c2ccccc2S(=O)(=O)c2ccccc21 | 75% |
| O=C(Nc1ccc(Cl)cc1)c1cc2c(-c3ccccc3)nn(-c3ccccc3)c2s1 | 51% |
| COc1ccc(NC(=O)c2oc3ccccc3c2NC(=O)C23CC4CC(CC(C4)C2)C3)c(OC)c1 | 67% |
| CCCCN1C(=O)C(O)(c2c(C)[nH]c3ccccc23)c2cc(Br)ccc21 (stereo unspecified) | 27% (active) |
| COc1ccc(NC(=O)C(C)N2CCN(C)CC2)cc1 (stereo unspecified) | 86% |
| O=C(CSc1nnc(-c2ccccc2)c(-c2ccccc2)n1)NC1CCCC1 | 77% |
| Cc1ccc(NC(=O)CN2CCCN(Cc3cc(C)ccc3C)S2(=O)=O)c(Cl)c1 | 81% |

| Compound | survival |
| --- | --- |
| CCCCOC(=O)CSc1ncnc2sc3c(c12)CCC(C)C3 (stereo unspecified) | 17% (active) |
| Cc1cccc(C(=O)NC2(C(F)(F)F)N=C(c3ccccc3)N(C3CCCCC3)C2=O)c1 (stereo unspecified) | 68% |
| CCOC(=O)Cn1c(=O)n(CC2CCCO2)c2nc(-c3cccc(C)c3)nc(C(N)=O)c21 (stereo unspecified) | 79% |
| CCOC(=O)c1sc(N2C(=O)c3oc4ccccc4c(=O)c3C2c2ccc(C(C)(C)C)cc2)nc1C (stereo unspecified) | 51% (active) |
| Cc1ccc(-c2nc(CCNC(=O)C(=O)Nc3c(C)cccc3C)cs2)cc1 | 8% (active) |
| CCc1cccc(NC(=O)c2cc3c(s2)-c2ccccc2OC3)c1 | 83% |
| Cc1ccc2nc(N3CCN(c4cccc(Cl)c4)CC3)c3nnnn3c2c1 | 88% |
| Cc1ccc(C)c(NC(=O)CCCn2nc(C)c3sc4ccccc4c3c2=O)c1 | 85% |
| CCn1c(=O)cc(SCC(=O)Nc2ccc(C)c(F)c2)c2ccccc21 | 89% |
| CCCN(C(=O)Cc1nc(-c2ccc(OC)cc2)no1)c1ccccc1C | 85% |
| Cc1ccc(C(=O)CC2(O)C(=O)N(Cc3ccccc3F)c3ccccc32)cc1 (stereo unspecified) | 60% |
| COC(=O)c1ccc(Oc2nc3c(c(=O)n(C)c(=O)n3C)n2C(C)C)cc1 | 85% |
| O=C(CCNS(=O)(=O)c1ccc2c(c1)CCN2C(=O)C1CC1)N1CCN(c2cccc(Cl)c2)CC1 | 122% |
| CCc1c(C)sc(NC(=O)c2cc(-c3ccc(OC)cc3)on2)c1C#N | 50% (active) |
| CN1C(=O)c2ccccc2Sc2ccc(NC(=O)NCc3cccc(Cl)c3)cc21 | 78% |
| Cc1ccc(-n2ncc3c(N4CCN(Cc5ccccc5)CC4)ncnc32)cc1Cl | 87% |
| CC(C)c1ccc(C2=CC(c3cccc(Cl)c3)n3ncnc3N2)cc1 (stereo unspecified) | -1% (active) |
| COc1ccccc1CNC(=O)CC(c1ccc(OC)c(OC)c1)N1Cc2ccccc2C1=O (stereo unspecified) | 83% |
| CCc1ccc2ncc3c(-c4ccc(C)cc4)nn(CC(=O)Nc4ccc(C)cc4)c3c2c1 | 55% |
| CC1CCN(S(=O)(=O)c2ccc3c(c2)N(CC(=O)NCCN(C)C)C(=O)CS3)CC1 | 108% |
| O=C(O)c1cccc(NC2SC(=O)N(c3ccccc3)C2=O)c1 (stereo unspecified) | 107% |
| COc1cc2c(cc1OC)C(COc1cc(C)cc(C)c1)N(C(=O)c1ccc(S(=O)(=O)N3CCCC3)cc1)CC2 (stereo unspecified) | 73% |
| COc1ccc(NC(=O)NC2COc3ccccc3C2)c(OC)c1 (stereo unspecified) | 98% |
| O=C(N/N=C/c1ccccc1)C(O)c1ccccc1 (stereo unspecified) | 95% |
